Records with an inconclusive call do not appear. Activity calls are given as the source filed them. Calls follow the shape of the dose curve; as a rule, active = well fitted curve in the direction sought with a large enough effect in the repeat runs; inconclusive = weak or mixed curves; inactive = no such curve, though single readings can be large; an effect the other way counts as inactive or inconclusive.

Potency data for 17 compounds are collected here from PubChem BioAssay (Tox21).

Assay [1] in a line: qHTS assay to identify small molecule agonists of the RXR signaling pathway - cell viability counter screen (AID 1159529). Also: series mostly up to about 77 µM; nearly all actives have a fitted effect of over 50% in size. The method, boiled down:
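Luminescence from CellTiter-Glo (30 min, RT) measured viability in the same wells as the beta-lactamase reporter readout. Cells: GeneBLAzer RXR-alpha HEK 293T, 2% charcoal-stripped FBS. Compound exposure 16 hr, 37 C.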
In general terms: qHTS replaces the single test concentration by a dilution series.

A short description of assay [2]: qHTS assay to identify small molecule antagonists of the retinoid acid receptor (RAR) signaling pathway - cell viability counter screen (AID 1159551). Also: nearly all actives have a fitted effect of over 35% in size. The method, boiled down:
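C3RL4 cells were seeded overnight at 37 C, then treated with compounds plus 1 uM (final) retinol for 6 h at 37 C. Viability was read as ATP by CellTiter-Glo luminescence after 30 min at room temperature.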

A short description of assay [3]: qHTS assay to identify small molecule antagonists of the retinoic acid receptor (RAR) signaling pathway (AID 1159552; also: nearly all actives have a fitted effect of over 50% in size). A digest of the protocol:
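Luminescence from a RARE luciferase reporter in C3RL4 cells served as read-out. Cells received compounds together with 1 uM final retinol and incubated 6 hr at 37 C before detection reagent was added for 30 min at room temperature.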

The nature of assay [4]: qHTS assay to identify small molecule agonists of the retinoic acid receptor (RAR) signaling pathway (AID 1159553). Also: potency is read from the fitted curve at half-maximal effect. The method, boiled down:
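C3RL4 cells carrying a RARE luciferase reporter were plated overnight at 37 C, then exposed to compounds in DMSO for 6 hr at 37 C and 5% CO2. Luminescence was read 30 min after luciferase reagent addition at room temperature.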

`CC(C)CCON=O`: the Potency result in assay [1], in assay [2], in assay [3] and in assay [4] was “inactive” in each case.
Turning to `CCCCOC(=O)CCC(=O)OCCCC`, the Potency result in assay [1], in assay [2], in assay [3] and in assay [4] was “inactive” in each case.
With `CC1(C)CC(=O)CC(C)(C)N1[O]`, the Potency result in assay [1], in assay [2], in assay [3] and in assay [4] was “inactive” in each case.
Take `Nc1ccc2c(c1)Cc1ccccc1-2`: the Potency entry in assay [1], in assay [2] and in assay [3] was “inactive” throughout. The Potency in assay [4] is 10.8 µM (active).
`O=C(O)COc1cc(Cl)c(Cl)cc1Cl`: the Potency result in assay [1], in assay [2], in assay [3] and in assay [4] was “inactive” each time.
Consider `CN(C)N`, for which the Potency entry in assay [1], in assay [2], in assay [3] and in assay [4] was “inactive” each time.
`C1CS1`: the Potency result in assay [1], in assay [2], in assay [3] and in assay [4] was “inactive” in each case.
In the case of `C=CCc1ccccc1O`, the Potency entry in assay [1], in assay [2], in assay [3] and in assay [4] was “inactive” throughout.
For the compound `O=C(NCNC(=O)NC1C(=O)NC(=O)N1CO)NC1C(=O)NC(=O)N1CO` (stereo not drawn), the Potency entry in assay [1], in assay [2], in assay [3] and in assay [4] was “inactive” throughout.
Take `Nc1cc(Cl)cc(C(=O)O)c1Cl`: the Potency entry in assay [1], in assay [2], in assay [3] and in assay [4] was “inactive” throughout.
Regarding `C=C(C)C(=O)OCCCCOC(=O)C(=C)C`, the Potency result in assay [1], in assay [2], in assay [3] and in assay [4] was “inactive” in each case.
With `COc1ccc(C(=O)c2c(C)n(CCN3CCOCC3)c3ccccc23)cc1`, the Potency entry in assay [1], in assay [2], in assay [3] and in assay [4] was “inactive” throughout.
With `COc1ccc(C(O)(c2cncnc2)C2CC2)cc1` (stereo not drawn), the Potency entry in assay [1], in assay [2], in assay [3] and in assay [4] was “inactive” throughout.
On to `Cc1ccc2c(C)cccc2c1`, for which the Potency result in assay [1], in assay [2], in assay [3] and in assay [4] was “inactive” in each case.
For the compound `C=CC(=O)NC(C)(C)CC(C)=O`, the Potency result in assay [1], in assay [2], in assay [3] and in assay [4] was “inactive” in each case.
As to `COC(=O)Cc1ccccc1`, the Potency entry in assay [1], in assay [2], in assay [3] and in assay [4] was “inactive” in each case.
Turning to `C1CCNCC1`, the Potency entry in assay [1], in assay [2], in assay [3] and in assay [4] was “inactive” throughout.
